Unmarked numbers belong to inactive results.
Key:
Assay in all cases: log2 ratio of Biotin-Ahx-Ub-VS probe labelling (fragment/DMSO); higher = less target engagement (more negative = stronger competition), active = hit call of the paper (q ≤ 0.05, log2 ratio ≤ -1)
Settings in all cases: compound concentration: 200 uM; treatment time: 3 h
OTUD6B = target: T1, OTUD6B (UniProt Q8N6M0)
T1 sequence (whole entry): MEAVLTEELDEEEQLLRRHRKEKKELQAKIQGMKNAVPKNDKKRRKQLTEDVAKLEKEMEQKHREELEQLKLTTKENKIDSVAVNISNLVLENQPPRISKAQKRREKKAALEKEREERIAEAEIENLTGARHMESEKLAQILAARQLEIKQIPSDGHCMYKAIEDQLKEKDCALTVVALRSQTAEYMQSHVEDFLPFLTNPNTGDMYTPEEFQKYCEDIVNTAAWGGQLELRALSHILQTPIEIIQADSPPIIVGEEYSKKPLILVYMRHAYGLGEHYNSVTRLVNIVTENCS
Outline: (§1)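 Lysate from HEK293T cells, 495 µg per sample in Tris/CHAPS/IGEPAL buffer with protease inhibitors, was treated for 3 h in triplicate with fragment at 200 µM or vehicle. Biotin-Ahx-Ub-VS was next added at 0.5 µM final for 1 h. The labelled DUBs were enriched with NeutrAvidin, digested with LysC and trypsin, and run by diaPASEF LC-MS/MS, with values given as average log2 fragment/vehicle ratios by unpaired t-test on global-median-normalised Spectronaut quantities of proteins with ≥2 unique peptides.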

OTUD7B = target: T2, OTUD7B (UniProt Q6GQQ9)
T2 sequence (whole entry): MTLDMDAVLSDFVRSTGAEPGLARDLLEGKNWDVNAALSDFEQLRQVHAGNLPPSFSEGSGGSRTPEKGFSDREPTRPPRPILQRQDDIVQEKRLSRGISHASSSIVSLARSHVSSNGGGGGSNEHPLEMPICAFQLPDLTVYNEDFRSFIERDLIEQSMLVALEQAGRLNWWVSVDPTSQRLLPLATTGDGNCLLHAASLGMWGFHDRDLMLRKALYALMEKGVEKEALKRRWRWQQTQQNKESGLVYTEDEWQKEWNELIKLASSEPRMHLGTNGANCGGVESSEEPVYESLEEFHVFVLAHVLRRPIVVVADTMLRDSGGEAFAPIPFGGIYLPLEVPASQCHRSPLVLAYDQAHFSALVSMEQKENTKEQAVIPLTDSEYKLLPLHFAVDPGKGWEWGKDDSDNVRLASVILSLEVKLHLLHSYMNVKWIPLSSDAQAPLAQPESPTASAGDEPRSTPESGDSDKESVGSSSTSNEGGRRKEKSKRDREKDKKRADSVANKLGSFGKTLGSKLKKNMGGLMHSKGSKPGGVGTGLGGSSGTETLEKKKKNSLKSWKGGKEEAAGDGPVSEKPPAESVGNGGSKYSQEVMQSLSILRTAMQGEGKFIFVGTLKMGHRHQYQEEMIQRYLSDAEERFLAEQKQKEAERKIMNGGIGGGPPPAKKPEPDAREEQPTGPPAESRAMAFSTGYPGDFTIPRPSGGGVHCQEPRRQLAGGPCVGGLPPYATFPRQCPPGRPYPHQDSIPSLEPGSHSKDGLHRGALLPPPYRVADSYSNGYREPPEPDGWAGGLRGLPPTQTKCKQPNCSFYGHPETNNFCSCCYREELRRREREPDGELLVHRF
Outline: as §1

PRPF8 = PRPF8 (UniProt Q6P2Q9)
Outline: as §1

PSMD7 = target: T3, PSMD7 (UniProt P51665)
T3 sequence (whole entry): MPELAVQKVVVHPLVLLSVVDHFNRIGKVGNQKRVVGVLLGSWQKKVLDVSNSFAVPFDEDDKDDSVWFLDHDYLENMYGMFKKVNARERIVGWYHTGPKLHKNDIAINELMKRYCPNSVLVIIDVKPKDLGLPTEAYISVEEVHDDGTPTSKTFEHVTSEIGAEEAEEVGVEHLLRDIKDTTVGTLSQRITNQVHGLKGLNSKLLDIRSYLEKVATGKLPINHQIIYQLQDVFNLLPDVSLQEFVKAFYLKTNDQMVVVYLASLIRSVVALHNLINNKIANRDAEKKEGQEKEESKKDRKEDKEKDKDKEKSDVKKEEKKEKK
Outline: as §1

UCHL1 = UCHL1 (UniProt P09936)
Sequence of UCHL1 (P09936 whole entry, looked up): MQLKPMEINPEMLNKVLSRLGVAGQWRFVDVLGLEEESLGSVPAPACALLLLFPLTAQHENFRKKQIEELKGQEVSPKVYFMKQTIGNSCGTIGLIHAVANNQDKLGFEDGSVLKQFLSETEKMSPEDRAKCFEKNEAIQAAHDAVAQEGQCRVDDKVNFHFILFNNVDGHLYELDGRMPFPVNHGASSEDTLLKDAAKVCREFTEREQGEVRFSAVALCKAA
Outline: as §1

UCHL3 = target: T4, UCHL3 (UniProt P15374)
T4 sequence (whole entry): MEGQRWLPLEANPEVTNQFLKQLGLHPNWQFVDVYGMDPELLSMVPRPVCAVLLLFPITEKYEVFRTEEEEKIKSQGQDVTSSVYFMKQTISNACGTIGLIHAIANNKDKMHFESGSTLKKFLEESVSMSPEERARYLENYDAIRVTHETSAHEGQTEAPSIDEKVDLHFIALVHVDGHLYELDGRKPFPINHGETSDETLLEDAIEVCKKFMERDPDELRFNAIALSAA
Outline: as §1

UCHL5 = target: T5, UCHL5 (UniProt Q9Y5K5)
T5 sequence (whole entry): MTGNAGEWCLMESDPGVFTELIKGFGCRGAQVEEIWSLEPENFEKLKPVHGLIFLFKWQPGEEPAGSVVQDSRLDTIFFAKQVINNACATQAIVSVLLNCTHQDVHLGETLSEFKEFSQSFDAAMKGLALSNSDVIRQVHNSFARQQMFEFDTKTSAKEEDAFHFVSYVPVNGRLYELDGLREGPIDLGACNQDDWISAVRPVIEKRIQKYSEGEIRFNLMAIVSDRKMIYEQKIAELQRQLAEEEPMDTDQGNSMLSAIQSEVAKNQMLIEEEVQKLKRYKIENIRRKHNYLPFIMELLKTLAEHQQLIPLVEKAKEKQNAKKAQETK
Outline: as §1

USP10 = USP10 (UniProt Q14694)
Sequence of USP10 (Q14694 whole entry): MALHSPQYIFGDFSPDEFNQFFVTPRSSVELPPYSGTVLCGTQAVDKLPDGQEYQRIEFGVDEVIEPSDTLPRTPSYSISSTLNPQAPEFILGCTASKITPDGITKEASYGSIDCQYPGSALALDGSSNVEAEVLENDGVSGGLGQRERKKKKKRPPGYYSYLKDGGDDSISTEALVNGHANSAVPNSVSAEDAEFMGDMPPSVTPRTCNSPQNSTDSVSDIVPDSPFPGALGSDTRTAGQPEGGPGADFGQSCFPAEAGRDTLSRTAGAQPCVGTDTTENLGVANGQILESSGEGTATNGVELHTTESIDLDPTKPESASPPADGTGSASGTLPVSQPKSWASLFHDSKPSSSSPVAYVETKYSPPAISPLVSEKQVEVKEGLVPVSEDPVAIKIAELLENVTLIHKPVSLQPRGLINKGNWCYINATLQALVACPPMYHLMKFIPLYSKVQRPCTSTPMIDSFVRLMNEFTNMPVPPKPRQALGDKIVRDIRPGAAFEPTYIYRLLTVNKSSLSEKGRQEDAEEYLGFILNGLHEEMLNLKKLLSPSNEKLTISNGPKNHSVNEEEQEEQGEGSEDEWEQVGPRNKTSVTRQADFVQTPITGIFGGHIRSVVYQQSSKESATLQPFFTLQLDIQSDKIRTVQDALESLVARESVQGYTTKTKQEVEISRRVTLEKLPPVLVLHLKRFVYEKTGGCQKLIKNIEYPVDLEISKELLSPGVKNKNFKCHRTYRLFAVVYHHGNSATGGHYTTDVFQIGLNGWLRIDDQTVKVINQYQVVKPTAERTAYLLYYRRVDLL
Outline: as §1

USP15 = target: T6, USP15 (UniProt Q9Y4E8)
T6 sequence (whole entry): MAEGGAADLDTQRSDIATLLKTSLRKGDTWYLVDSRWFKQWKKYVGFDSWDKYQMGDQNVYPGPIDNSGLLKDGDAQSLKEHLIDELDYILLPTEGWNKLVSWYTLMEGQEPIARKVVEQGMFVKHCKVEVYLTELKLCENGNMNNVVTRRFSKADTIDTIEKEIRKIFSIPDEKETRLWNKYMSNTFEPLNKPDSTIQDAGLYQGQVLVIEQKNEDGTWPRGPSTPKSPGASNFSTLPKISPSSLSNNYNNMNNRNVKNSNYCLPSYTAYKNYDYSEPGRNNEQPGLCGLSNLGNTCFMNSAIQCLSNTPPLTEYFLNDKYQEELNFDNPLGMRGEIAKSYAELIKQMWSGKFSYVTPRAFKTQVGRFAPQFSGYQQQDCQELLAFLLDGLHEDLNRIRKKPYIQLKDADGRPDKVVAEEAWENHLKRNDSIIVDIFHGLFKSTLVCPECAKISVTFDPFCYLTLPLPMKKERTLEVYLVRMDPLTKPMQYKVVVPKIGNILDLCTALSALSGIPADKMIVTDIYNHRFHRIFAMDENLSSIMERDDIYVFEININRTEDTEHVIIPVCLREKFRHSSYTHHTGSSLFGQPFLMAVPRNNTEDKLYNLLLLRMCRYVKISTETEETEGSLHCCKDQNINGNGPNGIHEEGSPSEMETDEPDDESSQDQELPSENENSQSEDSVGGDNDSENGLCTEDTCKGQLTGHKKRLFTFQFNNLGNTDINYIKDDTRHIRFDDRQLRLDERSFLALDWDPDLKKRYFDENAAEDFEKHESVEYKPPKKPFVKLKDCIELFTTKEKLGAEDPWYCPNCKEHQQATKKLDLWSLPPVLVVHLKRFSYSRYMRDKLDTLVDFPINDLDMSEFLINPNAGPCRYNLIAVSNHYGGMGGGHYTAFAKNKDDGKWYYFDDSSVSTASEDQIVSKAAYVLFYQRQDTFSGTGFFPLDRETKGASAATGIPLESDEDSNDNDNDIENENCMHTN
Outline: as §1

USP16 = USP16 (UniProt Q9Y5T5)
Sequence of USP16 (Q9Y5T5 whole entry, looked up): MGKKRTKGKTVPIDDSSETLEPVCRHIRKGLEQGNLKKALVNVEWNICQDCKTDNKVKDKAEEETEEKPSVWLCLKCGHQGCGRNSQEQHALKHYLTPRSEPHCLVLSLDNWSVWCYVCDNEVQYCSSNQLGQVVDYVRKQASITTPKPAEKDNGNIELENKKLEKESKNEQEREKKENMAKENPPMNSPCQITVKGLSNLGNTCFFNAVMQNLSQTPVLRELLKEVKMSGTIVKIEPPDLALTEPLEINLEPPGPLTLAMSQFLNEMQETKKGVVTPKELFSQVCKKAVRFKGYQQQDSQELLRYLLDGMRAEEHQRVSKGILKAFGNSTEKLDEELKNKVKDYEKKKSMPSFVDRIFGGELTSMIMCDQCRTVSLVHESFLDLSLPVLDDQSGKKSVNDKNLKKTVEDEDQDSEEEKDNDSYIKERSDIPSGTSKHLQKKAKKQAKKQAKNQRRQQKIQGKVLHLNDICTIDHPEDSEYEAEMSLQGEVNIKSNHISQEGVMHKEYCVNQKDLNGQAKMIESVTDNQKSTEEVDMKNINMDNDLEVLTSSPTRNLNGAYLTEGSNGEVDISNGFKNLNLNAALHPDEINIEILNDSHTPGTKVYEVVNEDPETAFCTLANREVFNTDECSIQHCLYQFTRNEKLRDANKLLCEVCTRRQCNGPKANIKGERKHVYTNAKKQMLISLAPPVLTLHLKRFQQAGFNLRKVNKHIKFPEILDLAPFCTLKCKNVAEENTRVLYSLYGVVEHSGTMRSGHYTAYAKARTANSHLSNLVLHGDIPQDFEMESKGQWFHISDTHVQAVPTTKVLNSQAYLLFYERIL
Outline: as §1

Q: Which “log2 ratio of Biotin-Ahx-Ub-VS probe labelling” value (“log2 ratio” below) (OTUD6B) does the source give for `Cl.Cn1ncc2c1CC(NC(=O)CCl)CC2` (stereo not given) here?
A: 0.0134

Q: And the “log2 ratio” value (OTUD7B)?
A: -0.999

Q: And the “log2 ratio” value (PRPF8)?
A: 0.142

Q: What about the “log2 ratio” value (PSMD7) of the same molecule?
A: -0.2

Q: And the “log2 ratio” value (UCHL1)?
A: -1.84 (active)

Q: And the “log2 ratio” value (UCHL3)?
A: 0.377

Q: And the “log2 ratio” value (UCHL5)?
A: -0.0217

Q: And the “log2 ratio” value (USP10)?
A: -0.106

Q: What about the “log2 ratio” value (USP15) of the same molecule?
A: -0.0211

Q: And the “log2 ratio” value (USP16)?
A: -0.62

Source: the supplement of paper PMC11732987, “Enantioselective OTUD7B fragment discovery through chemoproteomics screening and high-throughput optimisation” (Communications Chemistry, 2025)
